# Assay outcomes from PubChem.
# Sampled rows, rich in hits. Any-hit rate of the full collection: about 17%.
# TDP1 cell CPT – DT40-hTDP1 cell growth loss with CPT. chicken DT40 Tdp1-/-;hTDP1 cells + 20 nM CPT, ATP luminescence, 48 h. Potency, µM (titrated, usually from 46.2 µM), inactives show at the top dose activity change, negative = growth inhibition, most hits filed as inhibitors. 12% of 420,000 active; further: on the % scale 0 is the no-effect control and ±100 the full control effect; nearly all actives have a fitted effect of over 55% in size
#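 Cell growth measured by CellTiter-Glo luminescence after a minimum 48 h, 37 C compound exposure with 20 nM CPT in Tdp1-knockout DT40 cells stably expressing hTDP1, seeded 400/well; qHTS titration format.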
# TGFb SMAD3 inh – TGF-b pathway inhibition. HepG2 CAGA-GFP TGF-b/SMAD3 reporter, GFP fluorescence, 18 h; TGF-beta stimulated, 500 pg/mL final. Potency, µM (highest dose often 46.1 µM), for the others: at the top dose activity, negative = inhibition, hits mostly inhibitors. 1.2% of 410,000 active; further: on the % scale 0 is the no-effect control and ±100 the full control effect; nearly all actives have a fitted effect of over 65% in size
#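 Using HEPG2 CAGA-GFP reporter cells at 1000 cells/well, we pinned test compounds, stimulated with recombinant TGF-beta (500 pg/mL final) and measured total well GFP after 18 h.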
# HT1080 IDH1KD tx – HT-1080 IDH1 knockdown cell toxicity (counter line); HT-1080 IDH1 knockdown viability, ATP luminescence, 48 h; AID 686971; Potency, µM (titrated, usually from 46.1 µM), without a hit: at the top dose activity, negative = toxicity, actives largely listed as cytotoxic; 2% of 360,000 active;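 further: 0% = DMSO wells and -100% = cell-free medium wells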
#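 Viability of IDH1-knockdown HT-1080 fibrosarcoma cells was assessed by CellTiter-Glo after 48 h at 37 °C with titrated compound; concentration-effect curves were classified by fit quality and response size.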
# HT1080NT lethal – kills 2HG-producing HT-1080-NT fibrosarcoma cells; HT-1080-NT fibrosarcoma viability, CellTiter-Glo ATP luminescence, 48 h; Potency, µM (doses to about 46.1 µM), for the others: top-dose activity, negative = less viability, hits mostly cytotoxic; 1.6% of 360,000 active; AID 686970;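 further: NT is the 2HG producing partner of a matched IDH1 knockdown line; 0% = DMSO-treated cells and -100% = media-only wells without cells; nearly all actives have a fitted effect of over 55% in size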
#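 HT-1080-NT; 750 cells/well; 5% FBS RPMI; 48 h compound, 37 degrees C; CellTiter-Glo luminescence; curve fitting and curve-class assignment.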
# DT40 TDP1 no CPT – qHTS for Inhibitors of human tyrosyl-DNA phosphodiesterase 1 (TDP1): qHTS in cells in absence of CPT | AID 686978, 2013 | 15% of 420,000 active | DT40 Tdp1-/- hTDP1 cells, no CPT, ATP luminescence, 48 h | Potency, µM (top dose mostly 46.2 µM), for inactives: at the highest dose activity change, negative = growth inhibition, hits mostly inhibitors; further: on the % scale 0 is the no-effect control and ±100 the full control effect; nearly all actives have a fitted effect of over 55% in size
#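 Seeded 400 DT40-hTDP1 cells/well (vehicle DMSO, no 20 nM CPT); pinned compounds; ≥48 hr at 37 °C; CellTiter-Glo luminescence as viability measure.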
# HepG2 tox – counter-screen for TGF-b inhibitors: cytotoxicity in HepG2 cells | HepG2 CAGA-GFP viability, ATP luminescence, 18 h | Potency, µM (doses to about 46.1 µM), for the others: at the top dose activity change, negative = cytotoxicity, hits mostly cytotoxic | 0.76% of 410,000 active
#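 CellTiter-Glo luminescence gave cytotoxicity after 18 hours at 37 degrees C. The cells were HepG2 CAGA-GFP in 1% FBS DMEM, stimulated with 500 pg/mL TGF-beta after compound addition. %Activity was normalised to no-cell wells (complete cell-killing) and DMSO (no toxicity), and curves were fitted and classified.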
# * hit, by the source's call; ? = inconclusive; · = no result given; ! = not confirmed by another sample. The call rests on the fitted dose curve; in most records, active means well fitted curve in the direction sought with a large enough effect; inconclusive means small, poorly fitted or top-dose-only effect, or another doubt; inactive means no such curve, though single readings can be large; an effect the other way counts as inactive or inconclusive. Potency means the concentration at half of the fitted maximal effect.
SMILES,TDP1 cell CPT,TGFb SMAD3 inh,HT1080 IDH1KD tx,HT1080NT lethal,DT40 TDP1 no CPT,HepG2 tox
CCc1ccccc1Nc1nn2c(=O)c3ccc(C(=O)NC(C)c4ccccc4)cc3nc2s1 (centres undefined),15µM*,7%,·,·,15µM*,-12%
O=[N+]([O-])c1ccc2c(c1)C(N1CCOCC1)/C(=C/COc1ccc(Cl)cc1Cl)O2 (centres undefined),?,-11%,-16%,-13%,?,4%
Cc1cc(CNC(=O)COc2cc(F)ccc2[N+](=O)[O-])c2ccccc2n1,12µM*,-2%,-3%,-28%,12µM*,-10%
CCOc1ccccc1N1CC(C(=O)N(C)Cc2cccnc2)CC1=O (centres undefined),11%,5%,12%,6%,2%,-22%
Cc1ccc(-c2cc(C(=O)Nc3ccccc3C)c3ccccc3n2)o1,?,21%,-5%,-15%,18µM*,-15%
CCOC(=O)N1CCN(C(=O)c2ccc3c(=O)n(CCc4ccccc4)c(=O)[nH]c3c2)CC1,?,-7%,-5%,-20%,-26%,-6%
Oc1ccc(CN2CCCCC2)c2cccnc12,5.2µM*,3.2µM*,1.4µM*,3.2µM*,5.2µM*,-60%
CN(Cc1ccccc1)C(=O)c1cccc(NC(=O)Cc2ccc(NC(=O)C3CCCN(C(=O)C4CCCCC4)C3)cc2)c1 (centres undefined),16µM*,?,-2%,-8%,?,-1%
Cc1nn(-c2ccccc2)c2sc(C(=O)NNC(=O)COc3ccccc3)cc12,-17%,-1%,?,?,-13%,-31%
CCn1c(C(=O)N2CCCC(C(=O)NCCCOC)C2)cc2sccc21 (centres undefined),?,6%,·,·,?,-1%
CN1CCN(C(=S)Nc2ccc(Cl)c(Cl)c2)CC1,-8%,?,-6%,-3%,?,3%
Cc1cc(N2CCCC2)nc2ccccc12,?,-11%,-6%,-5%,?,-3%
CN(c1ccccc1)S(=O)(=O)c1cccc(NC(=O)CCNC(=O)c2ccccc2)c1,18µM*,-12%,6%,4%,16µM*,-64%
CCCC1C(=O)Nc2ccccc2N1C(=O)c1ccc(C(C)(C)C)cc1 (centres undefined),?,?,?,9.2µM*,21µM*,-89%
COc1cccc(-c2noc(C3CC(=O)N(c4ccc(F)cc4)C3)n2)c1OC (centres undefined),-25%,-19%,·,·,-7%,-19%
CC(=O)Nc1ccc(-c2csc(NC(=O)C3CC(=O)N(c4ccc5c(c4)OCCO5)C3)n2)cc1 (centres undefined),18µM*,-2%,-9%,23%,21µM*,3%
CC(C)CCn1c(Sc2nc3ccccc3s2)nc2c1c(=O)[nH]c(=O)n2C,?,-17%,-11%,-20%,16µM*,-52%
Cc1ccc(OCC(=O)N(Cc2ccco2)Cc2ccco2)cc1,?,0%,·,·,16µM*,-15%
Fc1ccccc1-c1nnc2ccc3ccccc3n12,2%,9%,1%,-8%,?,1%
CCc1nc2c(OCCOc3ccc(F)cc3)cccn2c1N(C=O)Cc1ccccc1,21µM*,-16%,6%,?,?,-19%
COc1ccc2c(c1)-c1nc(NC(=O)c3ccc(C)cc3)sc1CC2,?,?,·,·,?,-11%
Cn1c(/C=C/c2ccccc2)nc2ccccc2c1=O,-76%,-1%,?,?,?,-19%
Cc1nn(C)c2c1c(C(F)(F)F)cc(=O)n2C(C)C(=O)N1CCN(c2ccccc2)CC1 (centres undefined),23µM*,-7%,·,·,?,-4%
CC1(O)CC(c2ccc(Cl)cc2)=NN1C(=O)c1ccc(Cl)cc1 (centres undefined),10µM*,10µM*,-8%,-9%,16µM*,-41%
O=C(c1cccc(C(F)(F)F)c1)C1CCCN(Cc2cccc(OCCO)c2)C1 (centres undefined),?,?,-27%,-9%,10µM*,-1%
SMILES,TDP1 cell CPT,TGFb SMAD3 inh,HT1080 IDH1KD tx,HT1080NT lethal,DT40 TDP1 no CPT,HepG2 tox
Fc1cccc(Cl)c1-c1nnc2ccc3ccccc3n12,26µM*,-22%,0%,-2%,10µM*,-18%
Clc1ccc(C(c2ccccc2)c2c[nH]c3ccccc23)s1 (centres undefined),·,?,·,·,·,-109%
CCCCC(CC)COS(=O)(=O)O (centres undefined),6%,·,·,·,-16%,·
Cc1ccc2ccc3ccc(C)nc3c2n1,0.016µM*,?,?,0.0058µM*,0.15µM*,-10%
Cc1ccc(-c2nnc(C3CCN(S(=O)(=O)c4ccc(C)c(C)c4)CC3)o2)cc1,?,?,·,·,26µM*,-19%
O=S(OCCN1CCCC1)C(c1ccccc1)c1ccccc1 (centres undefined),?,-1%,?,-23%,?,1%
CC(=O)NC(CSC(CC(=O)c1ccco1)c1ccc(C)cc1)C(=O)O (centres undefined),?,?,-18%,7%,16µM*,-70%
CCO[C@H]1OC(C(=O)N2CCOCC2)=C[C@@H](c2cn(C(C)=O)c3ccccc23)[C@@H]1CCCO,-17%,-2%,7%,-5%,-20%,7%
O=C1C(NS(=O)(=O)c2ccccc2)=C(N2CCN(c3ccc(F)cc3)CC2)C(=O)c2ccccc21,?,?,-19%,?,?,-12%
CC(C)CN(C(=O)c1ccc(Br)o1)C1CCS(=O)(=O)C1 (centres undefined),1%,21%,-11%,-1%,2%,-2%
O=C(CN1C(=O)CC(c2ccccc2)=Nc2ccccc21)Nc1ccc(Br)cc1,?,-4%,·,·,21µM*,-9%
CN(C)S(=O)(=O)c1cccc(CSCc2cccc(S(=O)(=O)N(C)C)c2)c1,5.8µM*,-13%,?,?,2.6µM*,-27%
CN(Cc1cccc(Cl)c1Cl)C(=O)CCNC(=O)c1ccco1,-9%,3%,1%,3%,-19%,-30%
O=C(Cc1ccccc1)NCC(=O)OCC(=O)c1ccc(Cl)c([N+](=O)[O-])c1,?,0%,1%,4%,?,-17%
Cc1ccsc1C(=O)NC1CCCN(Cc2ccc(Cl)cc2)C1 (centres undefined),?,1%,10%,-1%,15µM*,-14%
NC(Cc1ccc(Cl)cc1)c1csc(NC(=O)Nc2ccccc2)n1 (centres undefined),13µM*,16µM*,18µM*,23µM*,15µM*,16µM*
CN(C(=O)c1cccc(NC(=O)Cc2ccc(NC(=O)C3CCCN(C(=O)CCc4ccccc4)C3)cc2)c1)C1CCC1 (centres undefined),?,?,-11%,-19%,15µM*,-22%
O=C(O)c1c[nH]c(=O)c2ccccc12,-5%,-2%,-1%,0%,0%,-1%
O=C(NC(NNc1ccc([N+](=O)[O-])cc1)(C(F)(F)F)C(F)(F)F)c1ccccc1Cl,1%,?,-20%,-12%,-15%,-22%
CO/N=C(\C(=O)N[C@@H]1C(=O)N2C(C(=O)O)=C(CSC(=O)c3ccco3)CS[C@H]12)c1csc(N)n1,20%,·,·,·,-12%,·
